According to ChEMBL document CHEMBL3988442, “University of Dundee, Small-Polar-MMV Screening Library” (2021):
The whole screen tested about 48,000 compounds, of which about 13,000 (27%) showed an effect of 50% or more. This is one part of the list.

system: Wolbachia pipientis; assay: Anti-Wolbachia Cell-Based Screen; format: functional; set-up: scale not given: in the data most compounds retested in dose-response had high values; details: 5 µM

| SMILES | Percent Effect [%] |
| --- | --- |
| CC(C)N(C)CCCNC(=O)c1cnn(C(C)C)c1C(F)(F)F | 7.835 |
| COCC1CN(S(=O)(=O)Cc2ccccc2)Cc2c1cnn2C.O=C(O)C(F)(F)F (stereo not drawn) | -18.15 |
| CCS(=O)(=O)N1CC(=O)N(CCOc2ccccc2)CC(O)C1 (stereo not drawn) | 118.2 |
| Cc1ccc(NC2CCN(C(=O)CCc3nccs3)CC2)nn1 | 139 |
| COc1cccc2ccc(CN3CCN(c4ccncc4)CC3)nc12 | 12.14 |
| CC(C)(CNC(=O)C1(c2ccccc2)CCOCC1)C(=O)O | 1.32 |
| CNC(=O)CS(=O)(=O)Cc1coc(-c2ccc(F)cc2)n1 | -9.885 |
| CCN(CC)Cc1cc(C(=O)N2CC(C)(C)[C@@](C)(O)C2)c(C)o1 | -3.4 |
| Cc1nsc(NCc2ccc(S(=O)(=O)N(C)C(C)C)cc2)n1 | 22.68 |
| COc1ccc(CC(=O)N2CCCC(c3nncn3C)C2)cc1 (stereo not drawn) | -3.253 |
| Cc1cc(-c2cc(C3CCOC3)c(C#N)c(N)n2)ccc1Cl (stereo not drawn) | 25.02 |
| CC1=CC(C)(C)N(CN2C(=O)c3ccccc3C2=O)c2ccc(C)cc21 | -18.46 |
| COCCCS(=O)(=O)N1CCN(C(=O)CO)CC1 | -3.721 |
| COc1ccc(Cc2ncc3c(n2)CN(C(=O)C2COCCO2)C3)cc1 (stereo not drawn) | -5.777 |
| Cc1cc(CNc2cc(Cl)ccc2OCCS(C)(=O)=O)no1 | 12.16 |
| O=C1NCC(C(=O)Nc2ncc(Cc3ccccc3F)s2)N1 (stereo not drawn) | 80.55 |
| Cc1ccc(N2C[C@@H]3CN(C(=O)NC4CCCC4)C[C@]3(C(=O)O)C2)nn1 | -11.61 |
| CN(C)C1CCCN(C(=O)c2cccc(-c3ncc[nH]3)c2)CC1 (stereo not drawn) | 2.392 |
| Cc1ccc(N2CC[C@@H]3O[C@@H](c4ccncn4)C[C@H]3C2)nn1 | 17.26 |
| CCN1CC(C(=O)N2CC(Oc3ccccc3F)C2)CC1=O (stereo not drawn) | -11.41 |
| CC(=O)N1CCC(Oc2ccc(Cl)cc2C(=O)N2CCCO2)CC1 | 5.175 |
| CC(NC(=O)NCCCn1ccnc1)c1ccc2c(c1)OCCCO2 (stereo not drawn) | -3.282 |
| CC(=O)N1CCCN(C(=O)NCCCc2cn[nH]c2C)CC1 | 5.241 |
| CCC1CCCCCN1C(=O)c1ccc(N2CCC(O)CC2)cc1 (stereo not drawn) | 94.71 |
| O=C1CC2(CCN(C(=O)c3csc(-c4ccccc4)n3)C2)C(=O)N1 (stereo not drawn) | 6.339 |
| Cc1nc(C)n(CC2CCCN(Cc3noc(C)n3)C2)n1 (stereo not drawn) | 96.94 |
| CCc1noc(CN(C)C(=O)COc2cc(Cl)cc(Cl)c2)n1 | -5.267 |

| SMILES | Percent Effect [%] |
| --- | --- |
| CC(C)Nc1nc2c(c(N(C)C)n1)CCN(C(=O)c1cc[nH]n1)CC2 | -2.807 |
| O=C(c1ccoc1)N1CCC(Nc2cccnn2)CC1 | 90.61 |
| CNc1ccnc(N2CCCC(C(=O)c3ccccn3)C2)n1 (stereo not drawn) | -24.75 |
| Cn1c(CO)cnc1SC(C(N)=O)c1ccccc1 (stereo not drawn) | -6.292 |
| Cc1noc(-c2ccc(N(C)Cc3cccnc3)nc2)n1 | -25.91 |
| COC(=O)CNC(=O)c1ccc(OC2CCN(S(C)(=O)=O)CC2)c(Cl)c1 | -7.47 |
| O=C1CSc2ccc(C(=O)N3CCCC(n4ccnc4)C3)cc2N1 (stereo not drawn) | 1.64 |
| Cn1nc(C(=O)N2CCCCCC2)cc1NC(=O)c1ccccc1 | 99.88 |
| CC(C)C(=O)N1CCC12CCCN(C(=O)c1ccnnc1)C2 (stereo not drawn) | -3.572 |
| O=C(NC1CCCN(c2ccc(OC(F)F)cc2)C1)c1cnc[nH]1 (stereo not drawn) | -8.702 |
| Cc1cccc(N2CC3(CCN(Cc4nccn4C)C3)CC2=O)c1.O=C(O)C(F)(F)F (stereo not drawn) | 3.528 |
| O=C(Cc1cccnc1)N1CCC(c2nnc(-c3ccccn3)o2)CC1 | 116.7 |
| NC(=O)COc1ccc(CN2CCNC(C(=O)NC3CC3)C2)cc1Cl (stereo not drawn) | -45.28 |
| CN(CC(=O)Nc1nncs1)CC1CCCN1c1cccnn1 (stereo not drawn) | -0.3075 |
| COC(=O)CC1CCCCN1CC(=O)Nc1cc(F)ccc1F (stereo not drawn) | 97.72 |
| CC(C)C1CCCN1C(=O)c1ccc(-n2ncc(C#N)c2N)cc1 (stereo not drawn) | -2.457 |
| CCCC(=O)N1CCC(Nc2nc(O)cc(-c3ccsc3)n2)CC1 | 101 |
| Cc1nc(-c2cc(C(=O)NC(C)(C(=O)O)C(C)C)co2)cs1 (stereo not drawn) | 1.094 |
| O=C(c1ccn[nH]1)N1CCCC(n2cncn2)C1 (stereo not drawn) | 8.656 |
| CC(C)(C)OC(=O)NC(C)(C)c1noc(CSc2ccccn2)n1 | 18.32 |
| O=C(O)c1csc(S(=O)(=O)Nc2cccc(OC(F)F)c2)c1 | -1.91 |
| COc1ccccc1C(C)NC(=O)N1CCN(Cc2ccc(Br)s2)CC1 (stereo not drawn) | 3.107 |
| CN(C)CCn1nc(C2CCN(S(=O)(=O)N(C)C)C2)c2cccnc21 (stereo not drawn) | 111.8 |
| Cc1cc(NC(=O)CN2CCc3cnc(C)nc3C2)on1 | -3.742 |
| COc1ccc(OC)c(CNC2CCCc3nc(N(C)C)ncc32)c1 (stereo not drawn) | 105.7 |
| Cc1nn(CCO)cc1CN1CCC(N2CCC(O)CC2)CC1 | -2.078 |
